Drawing on PubChem BioAssay (Tox21), this text covers Potency and activation for 40 compounds.

A number with no mark means an inactive call. A call without a number means that no potency is given here. The source made the active and inactive calls. Calls come from the whole dose curve.

In this experiment the target is Muscarinic acetylcholine receptor M1 (Homo sapiens) (UniProt P11229). Nature of the experiment: Cholinergic receptor muscarinic 1 (CHRM1) small molecule agonists, cell-based qHTS assay (AID 1963589). Note: nearly all actives have a fitted effect of over 35% in size. The following applies: CHRM1-CHO cells, agonist mode, calcium flux fluorescence; series mostly up to 76.8 µM. From the text: National Center for Advancing Translational Sciences [NCATS]
Muscarinic acetylcholine receptor M1 (Homo sapiens), sequence (P11229 whole entry, looked up): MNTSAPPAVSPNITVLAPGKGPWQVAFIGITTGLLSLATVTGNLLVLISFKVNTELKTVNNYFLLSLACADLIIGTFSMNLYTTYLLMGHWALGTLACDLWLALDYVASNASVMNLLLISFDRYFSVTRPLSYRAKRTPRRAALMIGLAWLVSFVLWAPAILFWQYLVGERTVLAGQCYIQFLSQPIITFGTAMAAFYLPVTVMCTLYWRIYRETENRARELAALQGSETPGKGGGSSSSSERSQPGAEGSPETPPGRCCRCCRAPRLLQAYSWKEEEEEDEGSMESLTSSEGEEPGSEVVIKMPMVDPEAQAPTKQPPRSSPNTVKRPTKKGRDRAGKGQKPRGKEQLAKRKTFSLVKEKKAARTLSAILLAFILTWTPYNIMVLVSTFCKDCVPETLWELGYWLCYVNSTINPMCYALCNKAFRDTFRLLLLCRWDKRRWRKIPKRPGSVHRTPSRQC
Division of Preclinical Innovation [DPI]
U.S. Environmental Protection Agency [EPA]
National Institutes of Environmental Health Sciences [NIEHS]
National Toxicology Program [NTP]
U.S. Food and Drug Administration [FDA]
The CHRM1 is a muscarinic receptor. This receptor plays a crucial role in learning and memory processes and has long been identified as a promising therapeutic target for the improvement of cognitive decline in Alzheimer's disease (AD). The CHRM1-CHO cell line stably expressing human muscarinic acetylcholine receptor M1 (CHRM1) can be used for screening agonists and antagonists of interactions between CHRM1 and its ligands. The CHRM1-CHO Calcium Flux Assay is a homogeneous fluorescence-based assay for detecting the intracellular calcium level using FDSS kinetic plate reader system.
CHRM1-CHO cells were dispensed at 1000 cells/3uL/well in 1536-well black-clear bottom plates using a Multidrop Dispenser. After the assay plates were incubated at a 37 C/5% CO2 incubator for 18 h, 3 uL of Dye Loading Buffer was transferred to the assay plate by a Flying Reagent Dispenser. The assay plates were incubated at 37 C for 1h. For agonist mode, 23 nL of compounds dissolved in DMSO, positive controls or DMSO only was transferred to the assay plate by a pin tool. […] Each test compound was measured at 15 concentrations in three independent runs.
A general note: qHTS replaces the single test concentration by a dilution series.
On to `CC(=O)Oc1ccc2c(c1)CC[C@@H]1[C@@H]2CC[C@]2(C)[C@@H](O)CC[C@@H]12`, for which the Potency entry was “inactive”.
Still for that read-out and setting: for `CCCCCCCCNC` the value was “inactive”.
The same measure, in the same setting: for `NC(=O)N(O)[C@@H]1COc2cc(OCc3ccccc3)ccc21` the value was “inactive”; for `CC1CCCCN1CCCOC(=O)c1ccc(OC2CCCCC2)cc1` (stereo not given), “inactive”.
`N[C@@H](Cc1ccc(O)cc1)C(=O)O`: the activation is 0.14% [at 6.97 µM].
`CCCCN(CCCC)C(=S)SSC(=S)N(CCCC)CCCC`: the Potency entry was “inactive”.
For the compound `CC(N)=O`, the Potency entry was “inactive”.
Same read-out and setting: for `Cc1nc2sccn2c(=O)c1CCN1CCC(=C(c2ccc(F)cc2)c2ccc(F)cc2)CC1` the value was “inactive”; for `C=C(C)C(=O)OCCOCCOCCOCCOC(=O)C(=C)C`, “inactive”; for `Cc1cc2c(cc1C(F)(F)F)N(C(=O)Nc1ccc(Oc3cccnc3C)nc1)CC2`, “inactive”.
Same read-out and setting: for `Cc1cc2nc3ccc(=[N+](C)C)cc-3sc2cc1N` the value was “inactive”; for `Cc1ccc2c(Br)cc(Br)c(O)c2n1`, “inactive”.
The same measure, in the same setting: for `Oc1ccccc1-c1nnco1` the value was “inactive”.
In the case of `O=S(=O)(O)c1ccccc1/C=C/c1ccc(-c2ccc(/C=C/c3ccccc3S(=O)(=O)O)cc2)cc1`, the Potency result is “inactive”.
On the same count and under the same terms, for `OC(CCN1CCCCC1)(c1ccccc1)C1CC2C=CC1C2` (stereo not given) the value was “inactive”; for `NC1(c2ccc(-c3nc4ccn5c(=O)[nH]nc5c4cc3-c3ccccc3)cc2)CCC1`, “inactive”; for `OCCCS`, “inactive”.
For the compound `CCCCCCC[N+](CC)(CC)CCCCc1ccc(Cl)cc1`, the Potency result is “inactive”.
The same measure, in the same setting: for `CCOc1ccc(C(=O)OCCN(CC)CC)cc1` the value was “inactive”; for `CN(C)CCN(Cc1ccccc1)c1ccccn1`, “inactive”; for `CCCC(CC)CCCCCCCN` (stereo not given), “inactive”.
Still for that read-out and setting: for `COC(=O)C1=C(C)NC(C)=C(C(=O)OC(C)C)C1c1cccc2nonc12` (stereo not given) the value was “inactive”; for `S=C([S-])NCCNC(=S)[S-].[Mn+2]`, “inactive”; for `Oc1ccc(Cc2ccccc2)cc1`, “inactive”.
On the same count and under the same terms, for `NC(=O)c1cc[n+](CC2=C(C(=O)[O-])N3C(=O)[C@@H](NC(=O)Cc4cccs4)[C@H]3SC2)cc1` the value was “inactive”; for `Nc1ccc(N)c2ccccc12`, “inactive”; for `CCCCCCCCCCCCN(CCCCCCCCCCCC)CCCCCCCCCCCC`, “inactive”.
For `CO`, the Potency entry is “inactive”.
Same read-out and setting: for `O=C1NCCN1CCN1CCC(c2cn(-c3ccc(F)cc3)c3ccc(Cl)cc23)CC1` the value was “inactive”.
Take `Cc1cc(-c2ccc(N=Nc3cc(S(=O)(=O)O)c4ccccc4c3N)c(C)c2)ccc1N=Nc1cc(S(=O)(=O)O)c2ccccc2c1N`: the Potency result was “inactive”.
The same measure, in the same setting: for `O=C1NC(=O)C2CC=CCC12` (stereo not given) the value was “inactive”.
The same measure, in the same setting: for `CCCCCC(CO)CCC` (stereo not given) the value was “inactive”.
Regarding `COc1cc2c(cc1OC)-c1cc(=Nc3c(C)cc(C)cc3C)n(C)c(=O)n1CC2`, the Potency result was “inactive”.
Still for that read-out and setting: for `Cc1cccc(C(=O)O)c1O` the value was “inactive”.
Still for that read-out and setting: for `CCO[Si](CCCSSSSCCC[Si](OCC)(OCC)OCC)(OCC)OCC` the value was “inactive”; for `O=c1cc(O)c(Cl)c[nH]1`, “inactive”; for `CCOc1ccc2nc(S(N)(=O)=O)sc2c1`, “inactive”.
On the same count and under the same terms, for `CCCCCCCCCCC[C@@H](C[C@@H]1OC(=O)[C@H]1CCCCCC)OC(=O)[C@H](CC(C)C)NC=O` the value was “inactive”.
`CCS(=O)(=O)c1ccc(OC)c(C(=O)OC)c1`: the Potency entry is “inactive”.
Still for that read-out and setting: for `CCN(CC)CCOc1ccc2c(c1)C(=O)c1cc(OCCN(CC)CC)ccc1-2` the value was “inactive”.
